Assay results published in ChEMBL document CHEMBL4513216, “Probing the Open Global Health Chemical Diversity Library for Multistage-Active Starting Points for Next-Generation Antimalarials” (ACS Infect Dis, 2020).
The whole screen tested about 69,000 compounds, of which about 8,600 (12%) showed an effect of 50% or more. This is one part of a sample in which strong results are shown more often than they occur.

test system: Plasmodium berghei; test: Screen against P. berghei liver stage (PbLuc), transformed with Luciferase, at 10uM; format: functional, HepG2; conditions: tested at 10 uM

Going from `CCCNC(=O)c1[nH]nc(C2CC2)c1Br` to `Cc1noc(C)c1CN(C)C(=O)NC1CCOCC1`, the INHIBITION rises from -59.9% to 22.95%.

Compared with `Cn1cnc2ccc(NC(=O)CCCn3cccn3)cc2c1=O`, `Cn1ccnc1Sc1ccc(S(N)(=O)=O)cn1` is higher in INHIBITION: 2.84% for the first, 7.92% for the second.

Going from `O=C(c1ccccc1F)N1CCCC1Cn1c(=O)oc2ccccc21` (stereo unspecified) to `O=C(COCc1ccccc1Cl)N1CCCC(n2ccnc2)C1` (stereo unspecified), the INHIBITION rises from -1.4% to 17.5%.

Compared with `Fc1ccccc1C(CNc1ccncn1)N1CCCC1` (stereo unspecified), `COCC(=O)N1CCCCC1c1ccnc(Nc2cnccn2)n1` (stereo unspecified) is lower in INHIBITION: 43.4% for the first, -26.2% for the second.

Compared with `CCc1nc2ccccc2c(=O)n1CC1(O)CCN(S(C)(=O)=O)CC1`, `CS(=O)(=O)N1CCC(O)(Cn2c(C3CC3)nc3ccccc3c2=O)CC1` is lower in INHIBITION: 52.9% for the first, 38.1% for the second.

Compared with `CCc1nc2ccccc2c(=O)n1CC1(O)CCNCC1`, `CN1C(=O)C(c2ccccc2)CC12CCN(CCOCCO)CC2` (stereo unspecified) is lower in INHIBITION: 28% for the first, -26.4% for the second.

Compared with `CC(C)CCN1CCN(C(=O)c2c[nH]nn2)CC1`, `CCOCCN1CCN(c2ccc(C#N)cn2)CC1` is higher in INHIBITION: -0.275% for the first, 45.4% for the second.

First: Cc1nc(COC[C@@H]2CC[C@H]3[C@H](CCN3c3ccccn3)O2)cs1
Second: Cc1nc(CN2CCCC3(CCN(c4cnn(C)c4)C3=O)C2)cs1 (stereo unspecified)
The INHIBITION of the first is lower: -106% for the first, 6.55% for the second.

First: CN1CC2(CCN(CCOCCO)CC2)CC(c2ccccc2)C1=O (stereo unspecified)
Second: CCN1CC2(CCN(CCOCCO)CC2)CC(c2ccccc2)C1=O (stereo unspecified)
The INHIBITION of the first is higher: 73.4% for the first, 7.84% for the second.

First: CCN(C(=O)C(C)C)C(c1cccnc1)c1ccc2c(c1)CCO2 (stereo unspecified)
Second: CCC(=O)N(CC)C(c1cccnc1)c1ccc2c(c1)CCO2 (stereo unspecified)
The INHIBITION of the first is lower: 3.87% for the first, 37.9% for the second.

First: CCN(C(=O)C1CC1)C(c1cccnc1)c1ccc2c(c1)CCO2 (stereo unspecified)
Second: CCN(C(=O)C1CCC1)C(c1cccnc1)c1ccc2c(c1)CCO2 (stereo unspecified)
The INHIBITION of the first is lower: 21.8% for the first, 66.2% for the second.

First: CCCC(=O)N(CC)C(c1cccnc1)c1ccc2c(c1)CCO2 (stereo unspecified)
Second: CCN(C(=O)COC)C(c1cccnc1)c1ccc2c(c1)CCO2 (stereo unspecified)
The INHIBITION of the first is lower: 29.4% for the first, 51.8% for the second.

Compared with `CS(=O)(=O)c1cc(Cl)cnc1C1CCN(C(=O)C2CC2)CC1`, `CC(C)N(C)Cc1cnc2n1CCN(C(=O)NC1CCCC1)C2` is higher in INHIBITION: 15.49% for the first, 34.1% for the second.

Going from `CCOC(=O)c1nc(COc2c(C)occc2=O)no1` to `CCOc1ccc(S(=O)(=O)N(C)Cc2cnn(CC)c2)cc1`, the INHIBITION rises from 41.7% to 55.7%.

First: CCn1cc(CN(C)S(=O)(=O)c2ccc(Cl)cc2)cn1
Second: CCn1cc(CN(C)S(=O)(=O)c2ccccc2)cn1
The INHIBITION of the first is lower: -64.7% for the first, 35.8% for the second.

Going from `NC(=O)C1CCN(C(=O)CCCc2nnc(-c3ccccc3)o2)CC1` to `CCS(=O)(=O)N1CCCC(n2nnn(-c3ccccc3)c2=O)C1` (stereo unspecified), the INHIBITION falls from 33.7% to -8.5455%.

Compared with `O=C(O)[C@@H]1CN(C2CCOCC2)C[C@H]1C1CC1`, `O=C(O)[C@@H]1CN(C2CCCC2)C[C@H]1C1CC1` is higher in INHIBITION: 25.1% for the first, 57.9% for the second.

Going from `O=C([C@H]1COC[C@H]2CN(C3CCCC3)C[C@H]21)N1CCCO1` to `O=C([C@@H]1COC[C@H]2CN(C3CCCC3)C[C@H]21)N1CCCO1`, the INHIBITION falls from 71.4% to 35.4%.

Going from `O=C([C@@H]1COC[C@H]2CN(C3CCCC3)C[C@H]21)N1CCC(F)CC1` to `O=C([C@H]1COC[C@H]2CN(C3CCOCC3)C[C@H]21)N1CCC(F)CC1`, the INHIBITION falls from 50.3% to -20.4%.

Compared with `O=C([C@@H]1COC[C@H]2CN(C3CCOCC3)C[C@H]21)N1CCOCC1`, `O=C([C@H]1COC[C@H]2CN(C3CCCC3)C[C@H]21)N1CCOCC1` is higher in INHIBITION: -5.69% for the first, 74.7% for the second.

First: O=C([C@H]1COC[C@H]2CN(C3CCCC3)C[C@H]21)N1CCCCO1
Second: O=C([C@H]1COC[C@H]2CN(C3CCCCC3)C[C@H]21)N1CCOCC1
The INHIBITION of the first is lower: 5.65% for the first, 31.2% for the second.

Compared with `O=C(O)[C@@H]1CN(C2CCCCC2)C[C@H]1C1CC1`, `O=C([C@@H]1COC[C@H]2CN(C3CCCCC3)C[C@H]21)N1CCOCC1` is lower in INHIBITION: 9.34% for the first, 7.7% for the second.

Going from `CS(=O)(=O)NCCCNCc1cc(F)ccc1Br` to `Cc1cccc(N2CCN(C(=O)CCCC(=O)N(C)C)C(C)C2)n1` (stereo unspecified), the INHIBITION rises from 30.2% to 39.3%.

First: Cc1nccn1C1CCCN(C(=O)c2cnc[nH]2)C1 (stereo unspecified)
Second: O=S(=O)(c1cccs1)N1CCCCC1c1ccn[nH]1 (stereo unspecified)
The INHIBITION of the first is lower: -9.37% for the first, 29.3% for the second.

Compared with `Cn1nc(Cn2cccn2)c2c1CN(C1CCOCC1)C2`, `Cc1cccc(CN2C[C@@H]3COC[C@]3(CNC(=O)c3cccn3C)C2)n1` is lower in INHIBITION: 44.2% for the first, -17.1% for the second.

`CN(C(=O)c1ccccc1NCC(=O)O)C(C1CC1)C1CC1` gave an INHIBITION of 25.8%.
